Test in all cases: DAPPL (digital affinity profiling via proximity ligation, sequencing); 10 mM Tris-HCl pH 7.5, 50 mM NaCl, 1 mM DTT, 4% glycerol, room temperature, 30 min; GST-TFs on glutathione beads, 16-mer random dsDNA library, 0.1% formaldehyde crosslink after washing; high values mean tight binding
What all share (conditions): protein: recombinant; tags: N-terminal GST; dsDNA, one strand shown

For one test, the target named is T1, ERF (Homo sapiens, UniProt P50548 1-548).
T1 sequence: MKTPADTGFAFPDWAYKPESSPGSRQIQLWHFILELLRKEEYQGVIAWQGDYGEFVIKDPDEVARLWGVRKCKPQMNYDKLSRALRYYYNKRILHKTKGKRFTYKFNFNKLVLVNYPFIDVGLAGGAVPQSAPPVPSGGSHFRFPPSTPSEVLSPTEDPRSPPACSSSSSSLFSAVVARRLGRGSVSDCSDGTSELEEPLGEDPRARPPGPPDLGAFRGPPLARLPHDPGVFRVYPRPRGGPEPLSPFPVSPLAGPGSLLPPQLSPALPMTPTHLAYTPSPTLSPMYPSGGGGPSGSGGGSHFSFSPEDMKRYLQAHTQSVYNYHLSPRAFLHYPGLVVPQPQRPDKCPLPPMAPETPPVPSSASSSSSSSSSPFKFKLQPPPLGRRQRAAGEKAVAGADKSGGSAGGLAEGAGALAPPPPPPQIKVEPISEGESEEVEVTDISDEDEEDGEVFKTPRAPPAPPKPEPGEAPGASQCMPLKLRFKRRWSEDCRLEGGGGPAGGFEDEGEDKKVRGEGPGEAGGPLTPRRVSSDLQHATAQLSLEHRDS
The procedure, abridged:
(§1)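 A tag-only sample was pooled with DNA-barcoded human transcription factors that had been expressed in yeast as GST fusions and captured on glutathione beads. The pools were incubated for 30 min at room temperature with 200 nmole of a random double-stranded 16-mer DNA library in Tris/NaCl/DTT/glycerol buffer, then washed, crosslinked with 0.1% formaldehyde, proximity-ligated (BsaI/T4 ligase, 1 h, 37 °C), PCR-amplified and sequenced on an Illumina NextSeq500. Binding signal is each hexamer's read frequency for a factor divided by its frequency for the tag-only sample.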

Another test deals with T2, ETV3L (Homo sapiens, UniProt Q6ZN32 1-361).
T2 sequence: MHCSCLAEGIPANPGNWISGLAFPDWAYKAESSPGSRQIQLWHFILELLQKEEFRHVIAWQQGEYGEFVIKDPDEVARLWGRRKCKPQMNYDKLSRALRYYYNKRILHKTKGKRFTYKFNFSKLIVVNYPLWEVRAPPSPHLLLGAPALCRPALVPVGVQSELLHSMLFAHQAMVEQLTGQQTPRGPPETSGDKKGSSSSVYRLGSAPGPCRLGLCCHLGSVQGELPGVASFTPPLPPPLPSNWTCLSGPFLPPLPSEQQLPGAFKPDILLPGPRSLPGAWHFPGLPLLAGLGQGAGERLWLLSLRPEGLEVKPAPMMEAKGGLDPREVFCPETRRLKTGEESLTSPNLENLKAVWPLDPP
A digest of the protocol:
as §1

The target of another test is T3, ETS2 (Homo sapiens, UniProt P15036 1-469).
T3 sequence: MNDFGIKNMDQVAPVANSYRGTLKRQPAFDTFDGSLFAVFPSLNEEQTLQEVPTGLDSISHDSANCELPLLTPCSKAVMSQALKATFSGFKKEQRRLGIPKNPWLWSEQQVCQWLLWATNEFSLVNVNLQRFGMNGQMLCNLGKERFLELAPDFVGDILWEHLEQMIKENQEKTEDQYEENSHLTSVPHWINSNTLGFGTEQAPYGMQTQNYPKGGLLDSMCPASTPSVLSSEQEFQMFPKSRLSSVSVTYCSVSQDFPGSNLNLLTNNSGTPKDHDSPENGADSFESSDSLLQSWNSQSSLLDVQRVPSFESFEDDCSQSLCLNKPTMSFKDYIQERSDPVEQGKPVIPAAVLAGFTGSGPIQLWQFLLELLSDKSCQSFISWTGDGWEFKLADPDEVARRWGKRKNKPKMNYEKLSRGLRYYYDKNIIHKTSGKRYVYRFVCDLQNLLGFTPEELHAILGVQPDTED
A digest of the protocol:
as §1

The target in another test is T4, SPDEF (Homo sapiens, UniProt O95238 1-335).
T4 sequence: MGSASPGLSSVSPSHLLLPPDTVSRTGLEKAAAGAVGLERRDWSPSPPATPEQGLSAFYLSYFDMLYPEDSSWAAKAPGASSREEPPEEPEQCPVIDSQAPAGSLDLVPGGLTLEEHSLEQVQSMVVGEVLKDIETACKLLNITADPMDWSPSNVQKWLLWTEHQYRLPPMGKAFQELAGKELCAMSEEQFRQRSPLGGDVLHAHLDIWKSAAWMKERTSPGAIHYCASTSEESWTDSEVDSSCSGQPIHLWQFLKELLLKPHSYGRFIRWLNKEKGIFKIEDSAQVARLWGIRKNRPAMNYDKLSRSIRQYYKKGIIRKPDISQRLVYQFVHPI
The procedure, abridged:
as §1

For a further test, the target named is T5, ETV7 (Homo sapiens, UniProt Q9Y603 1-341).
T5 sequence: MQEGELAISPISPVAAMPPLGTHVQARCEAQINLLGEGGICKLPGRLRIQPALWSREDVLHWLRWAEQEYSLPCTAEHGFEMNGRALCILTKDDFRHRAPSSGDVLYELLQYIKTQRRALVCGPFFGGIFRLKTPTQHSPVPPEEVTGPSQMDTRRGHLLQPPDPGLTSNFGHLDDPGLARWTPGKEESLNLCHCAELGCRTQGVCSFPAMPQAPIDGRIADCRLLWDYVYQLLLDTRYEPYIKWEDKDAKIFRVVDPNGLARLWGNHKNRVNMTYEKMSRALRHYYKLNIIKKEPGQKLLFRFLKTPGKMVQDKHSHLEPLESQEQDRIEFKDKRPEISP
A digest of the protocol:
as §1

In another test the target is T6, ELF5 (Homo sapiens, UniProt Q9UKW6-2 1-255).
T6 sequence: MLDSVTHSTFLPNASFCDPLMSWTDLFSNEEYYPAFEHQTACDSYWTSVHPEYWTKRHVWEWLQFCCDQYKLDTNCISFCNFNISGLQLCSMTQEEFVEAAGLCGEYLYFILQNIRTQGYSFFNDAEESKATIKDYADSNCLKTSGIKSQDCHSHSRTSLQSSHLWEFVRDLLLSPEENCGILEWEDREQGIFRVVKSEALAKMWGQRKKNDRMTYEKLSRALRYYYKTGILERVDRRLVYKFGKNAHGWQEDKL
A digest of the protocol:
as §1

Another test addresses T7, ETV3 (Homo sapiens, UniProt P41162-2 1-143).
T7 sequence: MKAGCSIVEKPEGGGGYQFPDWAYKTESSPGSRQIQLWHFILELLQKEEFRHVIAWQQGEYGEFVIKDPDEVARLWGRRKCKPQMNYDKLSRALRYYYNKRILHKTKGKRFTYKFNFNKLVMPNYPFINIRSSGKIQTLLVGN
A digest of the protocol: as §1

The target in a further test is ETV6 (Homo sapiens, UniProt P41212 1-452). A digest of the protocol: as §1
ETV6, sequence (P41212 whole entry): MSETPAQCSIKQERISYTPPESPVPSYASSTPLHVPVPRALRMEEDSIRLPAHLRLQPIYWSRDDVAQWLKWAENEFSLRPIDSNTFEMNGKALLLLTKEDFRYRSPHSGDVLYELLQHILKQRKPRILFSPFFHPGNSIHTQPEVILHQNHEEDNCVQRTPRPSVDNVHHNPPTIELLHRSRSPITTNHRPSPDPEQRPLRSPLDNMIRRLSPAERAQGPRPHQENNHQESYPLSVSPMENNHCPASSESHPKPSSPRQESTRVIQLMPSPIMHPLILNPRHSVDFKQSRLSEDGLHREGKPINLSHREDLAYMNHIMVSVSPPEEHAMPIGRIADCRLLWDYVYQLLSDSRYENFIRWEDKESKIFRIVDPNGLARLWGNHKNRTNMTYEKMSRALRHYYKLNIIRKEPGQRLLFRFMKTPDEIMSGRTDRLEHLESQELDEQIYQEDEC

In the case of CCTCGT, the binding signal with ERF was 1.23 fold enrichment (6-mer frequency, TF over GST control); with ETV3L it was 1.2 fold enrichment (6-mer frequency, TF over GST control); with ETS2, 1.25 fold enrichment (6-mer frequency, TF over GST control); with SPDEF it was 1.19 fold enrichment (6-mer frequency, TF over GST control); with ETV7, 1.17 fold enrichment (6-mer frequency, TF over GST control); with ELF5, 1.4 fold enrichment (6-mer frequency, TF over GST control). Further, the binding signal with ETV3 is 1.27 fold enrichment (6-mer frequency, TF over GST control); with ETV6, 1.23 fold enrichment (6-mer frequency, TF over GST control).
On to CTTGCA, for which the binding signal is 1.39 fold enrichment (6-mer frequency, TF over GST control) in the test with ERF; 1.53 fold enrichment (6-mer frequency, TF over GST control) with ETV3L; 1.33 fold enrichment (6-mer frequency, TF over GST control) with ETS2; 1.49 fold enrichment (6-mer frequency, TF over GST control) with SPDEF; 1.28 fold enrichment (6-mer frequency, TF over GST control) with ETV7; 1.36 fold enrichment (6-mer frequency, TF over GST control) in the test with ELF5. The binding signal with ETV3 was 1.45 fold enrichment (6-mer frequency, TF over GST control); with ETV6, 1.3 fold enrichment (6-mer frequency, TF over GST control).
As for GTCCTC, the binding signal with ERF is 1.19 fold enrichment (6-mer frequency, TF over GST control); in the test with ETV3L it was 1.22 fold enrichment (6-mer frequency, TF over GST control); with ETS2 it was 1.14 fold enrichment (6-mer frequency, TF over GST control); with SPDEF, 1.19 fold enrichment (6-mer frequency, TF over GST control); with ETV7 it was 1.39 fold enrichment (6-mer frequency, TF over GST control); with ELF5, 1.32 fold enrichment (6-mer frequency, TF over GST control). For the same sequence, the binding signal with ETV3 is 1.2 fold enrichment (6-mer frequency, TF over GST control); with ETV6, 1.06 fold enrichment (6-mer frequency, TF over GST control).
TAACGA: the binding signal was 1.03 fold enrichment (6-mer frequency, TF over GST control) with ERF; 1.04 fold enrichment (6-mer frequency, TF over GST control) with ETV3L; 1.12 fold enrichment (6-mer frequency, TF over GST control) in the test with ETS2; 1.16 fold enrichment (6-mer frequency, TF over GST control) with SPDEF; 1.1 fold enrichment (6-mer frequency, TF over GST control) with ETV7; 1.06 fold enrichment (6-mer frequency, TF over GST control) with ELF5. Further, the binding signal with ETV3 was 1.06 fold enrichment (6-mer frequency, TF over GST control); with ETV6, 1.08 fold enrichment (6-mer frequency, TF over GST control).
With ATTAAC, the binding signal is 1.26 fold enrichment (6-mer frequency, TF over GST control) with ERF; 1.31 fold enrichment (6-mer frequency, TF over GST control) with ETV3L; 1.27 fold enrichment (6-mer frequency, TF over GST control) with ETS2; 1.26 fold enrichment (6-mer frequency, TF over GST control) with SPDEF; 1.24 fold enrichment (6-mer frequency, TF over GST control) with ETV7; 1.23 fold enrichment (6-mer frequency, TF over GST control) in the test with ELF5. For the same sequence, the binding signal is 1.26 fold enrichment (6-mer frequency, TF over GST control) with ETV3 and 1.22 fold enrichment (6-mer frequency, TF over GST control) with ETV6.
For ACTGGC, the binding signal with ERF is 1.18 fold enrichment (6-mer frequency, TF over GST control); in the test with ETV3L it was 1.18 fold enrichment (6-mer frequency, TF over GST control); in the test with ETS2, 1.11 fold enrichment (6-mer frequency, TF over GST control); with SPDEF, 1.04 fold enrichment (6-mer frequency, TF over GST control); in the test with ETV7 it was 1.21 fold enrichment (6-mer frequency, TF over GST control); with ELF5 it was 1.04 fold enrichment (6-mer frequency, TF over GST control). In addition, the binding signal is 1.07 fold enrichment (6-mer frequency, TF over GST control) with ETV3 and 1.15 fold enrichment (6-mer frequency, TF over GST control) with ETV6.
Take TCCCTG: the binding signal with ERF was 1.29 fold enrichment (6-mer frequency, TF over GST control); with ETV3L it was 1.28 fold enrichment (6-mer frequency, TF over GST control); in the test with ETS2, 1.21 fold enrichment (6-mer frequency, TF over GST control); with SPDEF, 1.19 fold enrichment (6-mer frequency, TF over GST control); with ETV7, 1.23 fold enrichment (6-mer frequency, TF over GST control); with ELF5, 1.38 fold enrichment (6-mer frequency, TF over GST control). Also, the binding signal with ETV3 was 1.26 fold enrichment (6-mer frequency, TF over GST control); with ETV6, 1.31 fold enrichment (6-mer frequency, TF over GST control).

These data come from article PMC7862700, “An all-to-all approach to the identification of sequence-specific readers for epigenetic DNA modifications on cytosine”.
